H9c2 protect – protects H9c2 cardiomyocytes from peroxide injury | H2O2 injury protection, ATPLite, 2 h | AID 588492 | 0.63% of 360,000 active | protection from H2O2 cell death, % at 20 µM;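 active = compounds giving at least 50% protection of heart cells from peroxide-induced death in the single-dose screen, raw or plate-pattern-corrected value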;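 also: 0% = DMSO wells with peroxide and 100% = DMSO wells without peroxide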
NTR1 ag – activates human neurotensin receptor 1 | P30989 | NTR1-U2OS beta-arrestin-GFP spot imaging, agonist mode | 0.17% of 330,000 active | activation, % at 20 µM;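 active = activation at or above 40% of the spot to cytoplasm intensity ratio, with at least 20 cells analyzed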;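 also: 0% = DMSO without peptide and 100% = 100 nM NTR1 peptide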
ALR inh – inhibitors of human sulfhydryl oxidase ALR; P55789; purified ALR, DTT oxidation, H2O2 HRP-luminol luminescence; inhibition, % (test concentration not listed); 3.8% of 290,000 active;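 active = mean replicate inhibition above about 79%, with every replicate also reaching it, limit read from the data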
Target sequence (P55789 whole entry, looked up): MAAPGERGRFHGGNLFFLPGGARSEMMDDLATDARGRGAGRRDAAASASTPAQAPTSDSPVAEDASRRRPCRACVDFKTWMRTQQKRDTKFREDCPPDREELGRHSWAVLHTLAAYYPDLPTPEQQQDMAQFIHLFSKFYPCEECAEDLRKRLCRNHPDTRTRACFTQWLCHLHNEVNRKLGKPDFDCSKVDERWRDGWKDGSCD
UBC9 SUMO inh – inhibitors of human SUMOylation (UBC9); AID 2006; HTRF SUMOylation assay, SAE1/SAE2 + UBC9, in vitro; inhibition, % at 35 µM; 0.36% of 290,000 active; in the data active = inhibition above about 50%, passing the limit was not always enough
Target sequence (P63279 whole entry, looked up): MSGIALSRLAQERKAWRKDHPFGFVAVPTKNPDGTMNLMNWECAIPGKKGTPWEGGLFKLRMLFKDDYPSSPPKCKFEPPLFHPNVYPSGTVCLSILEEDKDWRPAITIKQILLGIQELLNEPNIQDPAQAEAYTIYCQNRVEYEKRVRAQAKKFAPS
* hit, by the source's call; u = inconclusive; x = no result given. Shown are actives, neighbours in structure and some others; about 3.9% of the full set was active somewhere.

SMILES	H9c2 protect	NTR1 ag	ALR inh	UBC9 SUMO inh
O=C(COC(=O)Cn1[nH]c(=O)c2ccccc2c1=O)NNC(=O)c1ccccc1	93*	3	-3	x
COc1ccc(S(=O)(=O)/N=C2/NC(=O)/C(=C\c3ccco3)S2)cc1	1	0	-5	64
Cc1ccc(CNC(=O)C(=O)NCC2OCCN2C(=O)c2ccc3c(c2)OCO3)cc1 (configuration not stated)	2	0	-9	3
Cc1c(NS(=O)(=O)c2ccc3nc(COc4ccccc4Cl)[nH]c3c2)c(=O)n(-c2ccccc2)n1C	13	-1	99*	11
COc1cc(C(=O)Nc2ccncc2)c([N+](=O)[O-])cc1OC	-2	0	-8	-4
COc1ccccc1/C=C1\SC(=S)N(NS(=O)(=O)c2ccccc2)C1=O	7	1	0	12
Cc1ccc(-n2nnc3c(=O)n(CC(=O)NCc4ccccc4)cnc32)cc1	-16	8	-4	36
CCCN1CCc2c(sc(NC(=O)c3ccc(S(=O)(=O)N(C)c4ccccc4)cc3)c2C(N)=O)C1	2	13	-9	12
Cn1nc(C(C)(C)C)c(NC(=O)c2cccs2)c1C(C)(C)C	-5	0	-3	2
O=C(c1ccc2nc(Cc3ccccc3F)oc2c1)N1CC[C@H](O)C1	6	-2	60	0
O=C(Nc1cccc2ncccc12)c1ccccc1F	5	1	-1	2
CCOC(=O)C1CCN(Cc2oc(CO)cc(=O)c2O)CC1	9	0	91*	12
COc1ccc([C@@H]2CC(=O)c3c(O)cc(O[C@@H]4O[C@H](CO[C@@H]5O[C@@H](C)[C@H](O)[C@@H](O)[C@H]5O)[C@@H](O)[C@H](O)[C@H]4O)cc3O2)cc1O	2	0	43	8
COc1ccccc1NC(=O)c1sc2nc(-c3ccco3)ccc2c1N	15	1	-4	54*
Cc1cccc(/C=C/C(=O)c2cc(Br)ccc(=O)c2O)c1	9	2	98*	18
COc1ccc(NC2CCCN(C(=O)c3cccs3)C2)cc1 (configuration not stated)	-6	1	99*	7
N#Cc1ccccc1S(=O)(=O)N1CCN(C(=O)c2cn(-c3ccccc3)nc2-c2cccnc2)CC1	-4	0	2	x
Cc1cccc(CCNC(=O)C2CCCN(S(=O)(=O)c3cnc[nH]3)C2)c1 (configuration not stated)	1	4	68	-3
N#CCCn1cc(C(CC(=O)c2ccc(Br)cc2)C(=O)O)c2ccccc21 (configuration not stated)	1	1	91*	-2
COc1ccccc1-c1cc(C(F)(F)F)nc(S(=O)(=O)CCCC(=O)NC(C)C)n1	-21	18	8	25
CCCN1C(=O)/C(=C\c2nc3ccccc3c(=O)[nH]2)c2ccccc21	66*	x	x	24
CCOc1ccc(C(=O)NCc2ccco2)cc1	0	2	33	20
Cc1nc2ccccc2n1CCc1nc2c3ccccc3nc(=S)n2[nH]1	0	0	92*	-1
CCOC(=O)C1CCN(Cc2ccc(F)c(F)c2)CC1	0	0	0	-2
CCOc1nc(Oc2cccc(C(=O)O)c2)nc(Oc2cccc(C(=O)O)c2)n1	8	0	97*	-23
SMILES	H9c2 protect	NTR1 ag	ALR inh	UBC9 SUMO inh
CC1Cc2nc(SCC(=O)Nc3ccc(F)cc3F)n(C)c(=O)c2S1 (configuration not stated)	7	1	99*	4
COc1ccc(-n2c(SCC(=O)Nc3ccccc3OC)nc(O)cc2=O)cc1	2	1	29	27
COC(=O)Cc1[nH]n(-c2nc3ccccc3s2)c(=O)c1C(C)=Nc1ccc(Cl)cc1	-8	-1	60	23
COc1cc(/C=N/NC(=O)c2ccccc2O)ccc1OCC(=O)Nc1ccccc1	78*	3	x	x
CCOC(=O)C1=C(C)N=c2s/c(=C/c3ccccc3)c(=O)n2C1c1ccc(OC)c(OC)c1 (configuration not stated)	5	3	-4	-7
COc1ccc(CN2CCN(C(=O)CCC(=O)Nc3nnc(CC(C)C)s3)CC2)cc1F	-4	0	-9	-11
O=S(=O)(c1ccc(Cl)s1)N1CCCc2cccc(O)c21	-11	-1	99*	13
CC(C)(C)OC(=O)C[C@@H]1C/C=C\C[C@@H](CC(=O)N(CCO)Cc2ccccc2)C(=O)NC[C@H](c2ccccc2)OC1=O	92*	4	-11	x
C=CCC(NCc1ccco1)c1ccc(OC)c(OC)c1 (configuration not stated)	6	-1	-8	14
COc1cccc(NC(=O)N2CCCCCC2)c1	-2	1	-14	12
CCOC(=O)CSC1=C(C#N)C(=O)NC(c2ccc(OC)c(OC)c2)S1 (configuration not stated)	5	-1	99*	-26
CCCCN1C(=O)/C(=C2\SC(N3CCCCC3)=NC2=O)c2ccccc21	-19	14	-3	-7
CCOC(=O)CSc1nc2sc3c(c2c(=O)n1-c1ccc(OCC)cc1)CCN(C)C3	6	4	94*	22
O=c1c2cc(N3CCOCC3)ccc2[nH]c(=S)n1Cc1ccco1	9	1	-25	40
Cc1ccc(-c2nc(CS(=O)(=O)CC(=O)NC3CCCCCC3)c(C)o2)cc1	-5	2	-1	-6
Cc1c(Cl)cccc1NC(=O)C1=COCCO1	2	1	-1	x
CCCn1c(SCC(=O)Nc2cc(Cl)ccc2OC)nc(O)cc1=O	8	-1	98*	x
CC(NC(=O)c1ccc(F)cc1)C(c1cccs1)N1CCN(C)CC1 (configuration not stated)	2	1	3	4
CC(C)CN(C(=O)COC(=O)c1ccccc1SCC(=O)NC1CCCCCC1)C1CCS(=O)(=O)C1 (configuration not stated)	10	0	x	-18
CC(=O)c1cccc(NC(=O)CSCc2ccccc2)c1	10	0	97*	10
Nc1ccc(-c2nc3cc(N)ccc3o2)cc1	-12	1	93*	u
Cc1sc(NC(=O)CSc2ncn(-c3ccccc3)n2)nc1-c1ccccc1	10	0	-4	11
O=C(O)C1Cc2ccccc2CN1S(=O)(=O)c1ccc2ccccc2c1 (configuration not stated)	5	-3	95*	4
NNc1nc2ccc(F)cc2s1	-5	3	99*	-6
Cc1ccc(NC(=O)CSc2nc(N)c(-c3ccccc3)c(=O)[nH]2)cc1Cl	-9	1	98*	25
O=C(N/N=C/c1nn(-c2ccccc2)cc1-c1ccccc1)c1ccncc1	62*	8	x	-9
Cc1ccc(NC(=O)CN(c2ccc3c(c2)OCO3)S(=O)(=O)c2c(C)n[nH]c2C)cc1	8	1	90*	-3
CN(C)c1ccc(NC(=O)Cn2c(=O)n(Cc3ccccc3)c(=O)c3ccccc32)cc1	12	3	2	32
CSc1nc(C)nc(N/C=C(\C#N)S(=O)(=O)c2ccccc2Cl)n1	1	1	1	15

Assay outcomes as filed in PubChem BioAssay.
